The structures appear in SMILES notation. In all, about 310,000 compounds went through this assay and about 14,000 (4.5%) showed an effect of 50% or more. Effects have a minus sign here. The sample holds strong results, similar compounds and a random draw of the others, so the mix is not that of the screen.
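Also: peak tail current of the secondary pulse compared with the same well before compound.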

Sequence of human ether-à-go-go-related gene (hERG) potassium channel (Q12809 whole entry, looked up): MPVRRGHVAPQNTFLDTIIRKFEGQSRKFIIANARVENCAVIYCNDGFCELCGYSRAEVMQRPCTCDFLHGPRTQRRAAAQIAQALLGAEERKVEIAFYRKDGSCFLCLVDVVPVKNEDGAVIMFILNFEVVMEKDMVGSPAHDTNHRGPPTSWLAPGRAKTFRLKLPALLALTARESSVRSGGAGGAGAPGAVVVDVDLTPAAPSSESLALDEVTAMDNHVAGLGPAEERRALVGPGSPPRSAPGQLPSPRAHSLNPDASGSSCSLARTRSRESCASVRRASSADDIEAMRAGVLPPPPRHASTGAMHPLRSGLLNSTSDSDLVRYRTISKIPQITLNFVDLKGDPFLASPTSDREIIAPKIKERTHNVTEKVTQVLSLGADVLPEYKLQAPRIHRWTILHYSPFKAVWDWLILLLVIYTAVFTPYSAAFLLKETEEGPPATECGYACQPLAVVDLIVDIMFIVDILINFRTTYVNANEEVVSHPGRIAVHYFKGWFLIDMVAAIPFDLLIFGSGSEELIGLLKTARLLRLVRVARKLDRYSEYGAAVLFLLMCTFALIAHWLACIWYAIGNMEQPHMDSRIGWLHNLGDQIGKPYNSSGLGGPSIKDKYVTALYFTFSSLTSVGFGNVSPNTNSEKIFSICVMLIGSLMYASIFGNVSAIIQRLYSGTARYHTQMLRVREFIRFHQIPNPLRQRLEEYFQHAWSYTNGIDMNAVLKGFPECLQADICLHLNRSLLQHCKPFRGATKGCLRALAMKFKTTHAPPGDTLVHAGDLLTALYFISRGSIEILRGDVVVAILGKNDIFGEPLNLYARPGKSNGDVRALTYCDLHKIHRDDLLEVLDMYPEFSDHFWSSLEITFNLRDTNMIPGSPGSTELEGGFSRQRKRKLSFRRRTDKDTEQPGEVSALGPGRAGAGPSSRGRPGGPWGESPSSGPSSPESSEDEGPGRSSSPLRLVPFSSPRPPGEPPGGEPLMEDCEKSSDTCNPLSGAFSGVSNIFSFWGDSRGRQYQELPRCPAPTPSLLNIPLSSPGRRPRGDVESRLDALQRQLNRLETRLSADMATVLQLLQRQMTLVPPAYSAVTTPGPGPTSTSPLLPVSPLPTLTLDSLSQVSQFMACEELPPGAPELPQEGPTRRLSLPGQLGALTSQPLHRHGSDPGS

The experiment has as its target human ether-à-go-go-related gene (hERG) potassium channel (human, UniProt Q12809). In words: primary screen, population patch clamp on CHO cells stably expressing hERG; higher = less effect of the substance.
For the molecule `COC(=O)c1ccc(OCC(O)CN2CCC(C)CC2)cc1` (stereo not drawn), the “hERG current change (%, negative = inhibition) at 10uM” value stood at -15.3%.

As to `Cc1ccc(C)c(S(=O)(=O)NCc2ccc(C(=O)N3CCN(c4ccccc4)CC3)cc2)c1`, the “hERG current change (%, negative = inhibition) at 10uM” value was -3.21%.

Turning to `O=C(CN1CCN(c2ccc(F)cc2)CC1)N1CCOCC1`, the “hERG current change (%, negative = inhibition) at 10uM” value was 12.9%.

For `Cc1oc(-c2cccc(Cl)c2)nc1CN1CCC(C(=O)NCc2cccnc2)CC1`, the “hERG current change (%, negative = inhibition) at 10uM” value is on record as -60.9%.

Consider `Cc1cc(C(=O)N2CCN(c3ccccc3)CC2)c(C)o1`, for which the “hERG current change (%, negative = inhibition) at 10uM” value was -1.46%.

For the molecule `COc1ccc(Cc2nnc(NC(=O)C(C)C)s2)cc1`, the “hERG current change (%, negative = inhibition) at 10uM” value was determined as 11.2%.

In the case of `O=S(=O)(c1cnc[nH]1)N1CCN(c2ccc(F)cc2)CC1`, the “hERG current change (%, negative = inhibition) at 10uM” value is -3%.

For `CC1(C)CC(=O)C(C=NCCN2CCN(C3CC(=O)N(c4ccc(F)cc4)C3=O)CC2)=C(O)C1` (stereo not drawn), the “hERG current change (%, negative = inhibition) at 10uM” value is 6.86%.

In the case of `CCN(CC(=O)NCc1ccc(F)cc1)C(=O)C(C)Oc1cccc(Cl)c1` (stereo not drawn), the “hERG current change (%, negative = inhibition) at 10uM” value was -54.4%.

Regarding `CC(C)c1onc(C(=O)N2CCN(c3ccccc3)CC2)c1[N+](=O)[O-]`, the “hERG current change (%, negative = inhibition) at 10uM” value was 14.1%.

In the case of `Cc1ccc(-c2cc(-c3ccccc3)cc(-c3ccccc3)[n+]2-c2ccccc2)cc1.[O-][Cl+3]([O-])([O-])[O-]`, the “hERG current change (%, negative = inhibition) at 10uM” value is on record as -82.1%.

`Cc1c(CN(C)C(=O)c2nn(C)cc2[N+](=O)[O-])cnn1C`: the “hERG current change (%, negative = inhibition) at 10uM” value is listed as 8.63%.

Regarding `CCN1/C(=C/c2cc[n+](C)cc2)C=Cc2cc(C)ccc21.[I-]`, the “hERG current change (%, negative = inhibition) at 10uM” value is given as -72.2%.

`COCCn1c(SCC(=O)Nc2cccc(OC)c2)nc2c(oc3ccccc32)c1=O`: the “hERG current change (%, negative = inhibition) at 10uM” value was -42.2%.

On to `O=C(O)c1ccc(/C=C2\SC(=S)N(NC(=O)c3ccccc3[N+](=O)[O-])C2=O)cc1`, for which the “hERG current change (%, negative = inhibition) at 10uM” value was 12.4%.

On to `CC1CCCN(C(=O)c2nn(C)c3c2CSc2ccccc2-3)C1` (stereo not drawn), for which the “hERG current change (%, negative = inhibition) at 10uM” value came out at -11.7%.

For `O=C(CCN1CCCCCC1)Nc1ccc2c(c1)OCCO2.O=C(O)C(=O)O`, the “hERG current change (%, negative = inhibition) at 10uM” value stood at -1.98%.

As for `COc1ccccc1C(CNC(=O)c1ccc(NS(=O)(=O)c2ccc(F)c(C)c2)cc1)N1CCCC1` (stereo not drawn), the “hERG current change (%, negative = inhibition) at 10uM” value was -58.1%.

`O=C(Nc1cc([N+](=O)[O-])ccc1C(=O)NCCN1CCOCC1)c1ccccc1`: the “hERG current change (%, negative = inhibition) at 10uM” value is recorded as -44.9%.

Turning to `CC(=O)Nc1ccc(S(=O)(=O)Nc2ccc3c(c2)OCO3)cc1`, the “hERG current change (%, negative = inhibition) at 10uM” value is 17.2%.

For the molecule `CN(C)c1ccc(/C=C(\NC(=O)c2ccccc2)C(=O)NCCN2CCOCC2)cc1`, the “hERG current change (%, negative = inhibition) at 10uM” value is recorded as -19.9%.

`O=C(/C=C/c1ccc(OCc2c(F)cccc2Cl)cc1)N1CCOCC1`: the “hERG current change (%, negative = inhibition) at 10uM” value is recorded as -30.1%.

As for `NNC(=O)c1ccc(Cn2cccn2)o1`, the “hERG current change (%, negative = inhibition) at 10uM” value was found to be 5.58%.

Regarding `O=c1[nH]cnc2c1c(-c1ccccc1)cn2-c1ccccc1`, the “hERG current change (%, negative = inhibition) at 10uM” value is given as 12.1%.

Regarding `O=C(CNc1cccc(S(=O)(=O)N2CCCCC2)c1)Nc1cccc(F)c1`, the “hERG current change (%, negative = inhibition) at 10uM” value is on record as -9.9%.

On to `O=C(Cc1ccc(S(=O)(=O)N2CCOCC2)s1)N1CCN(c2cccc(C(F)(F)F)c2)CC1`, for which the “hERG current change (%, negative = inhibition) at 10uM” value came out at -31.7%.

As for `COc1ccc(-n2c(SCC(=O)Nc3nccs3)nc3c(c2=O)SC(C)C3)cc1` (stereo not drawn), the “hERG current change (%, negative = inhibition) at 10uM” value is -13.5%.

`Cn1ncc(C(=O)Nc2ccc(Cl)cc2)c1C(F)(F)F`: the “hERG current change (%, negative = inhibition) at 10uM” value is reported as -12%.

With `COc1ccc(S(=O)(=O)N2CCN(Cc3ccc(Cl)cc3)CC2)cc1`, the “hERG current change (%, negative = inhibition) at 10uM” value is recorded as -10.8%.

`COc1cccc(OCc2cc(C(=O)N3CCN(c4ccccc4OC)CC3)no2)c1`: the “hERG current change (%, negative = inhibition) at 10uM” value came to 6.19%.

As for `Cc1ccc(-c2nn(-c3cccc(F)c3)cc2CN2CCN(c3ccccn3)CC2)o1`, the “hERG current change (%, negative = inhibition) at 10uM” value was determined as -26.5%.

Turning to `Cc1ccc(CN2CC(C(=O)OCc3ccccc3Cl)CC2=O)cc1` (stereo not drawn), the “hERG current change (%, negative = inhibition) at 10uM” value is recorded as 0.354%.

In the case of `CC(C)c1ccc2c(c1)C(N1CCN(C)CC1)Cc1cccnc1S2.O=C(O)/C=C\C(=O)O` (stereo not drawn), the “hERG current change (%, negative = inhibition) at 10uM” value is reported as -50.6%.

Take `COc1ccc(N(CC(=O)N2CCc3ccccc3C2)S(C)(=O)=O)cc1Cl`: the “hERG current change (%, negative = inhibition) at 10uM” value is recorded as -25.7%.

`c1ccc(-c2nn3nnnc3c3ccccc23)cc1`: the “hERG current change (%, negative = inhibition) at 10uM” value was -71.8%.

In the case of `CCOC(=O)C1CCCCN1Cc1cc(OC)ccc1OC` (stereo not drawn), the “hERG current change (%, negative = inhibition) at 10uM” value is recorded as 5.17%.

For the molecule `O=C(CNCc1ccccn1)Nc1cc(S(=O)(=O)N2CCCCC2)ccc1Cl`, the “hERG current change (%, negative = inhibition) at 10uM” value is -19%.

In the case of `O=C(Nc1ccc(-n2cccn2)cc1)C1CCN(Cc2ccccn2)CC1`, the “hERG current change (%, negative = inhibition) at 10uM” value turned out to be -16.7%.

As for `C=CCc1ccccc1OCC(O)CN(CC)CC.Cl` (stereo not drawn), the “hERG current change (%, negative = inhibition) at 10uM” value is listed as -30.5%.

Take `Cc1ccc(-c2nc(N3CCN(C)CC3)c3ccccc3n2)cc1.Cl`: the “hERG current change (%, negative = inhibition) at 10uM” value is recorded as -59.9%.

As to `CCc1noc(C)c1C(=O)NNC(=O)c1nn(C)c(=O)c2ccccc12`, the “hERG current change (%, negative = inhibition) at 10uM” value was -50.2%.

As to `COc1ccc(/C=C(\NC(=O)c2cccs2)C(=O)Nc2cccc3ccccc23)cc1OC`, the “hERG current change (%, negative = inhibition) at 10uM” value is -7.06%.

The values are drawn from paper PMC4336329 (PLoS ONE, 2015).
